Measured values from PubChem BioAssay.

Experiments:
[1] = tested on: Human papillomavirus type 1a protein E7 (residues 44-93); experiment: HPV1a E7 fragment binders on microarrays, primary screen, biochemical, small-molecule microarray, residues 44-93, 635 nm fluorescence (AID 1108); settings: small-molecule microarray binding, fluorescence 635 nm; higher = more signal;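 note: E7 fragment applied at 1 µg/mL in TBST for 1 h at 4 C; score combines spot fluorescence with its signal to noise ratio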
[2] = modulators of HCV replicon luciferase signal, primary screen, HCV replication inhibitor project, Huh7 cells, luciferase reporter (AID 1109); settings: 48 h, higher = more signal;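 note: huh7 hepatoma cells harbouring a luciferase neomycin HCV replicon reporter; luciferase luminescence as measure of HCV replicon replication; test concentration not given here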
[3] = molecular target: Left-right determination factor 2 (Homo sapiens) (UniProt O00292); experiment: LEFTY2 binders on small-molecule microarrays, primary screen, biochemical, small-molecule microarray, 635 nm fluorescence scan (AID 1110); settings: LEFTY2 binding, higher = more signal
[4] = molecular target: Calmodulin-1 (Homo sapiens) (UniProt P0DP23); experiment: CALM1 binders on microarrays, EGTA buffer, profiling panel, biochemical, small-molecule microarray, Cy5-labelled CALM1 (AID 1111); settings: Cy5-CALM1 binding fluorescence, higher = more signal;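 note: labelled calmodulin applied in Tris saline Tween buffer holding calcium plus EGTA and DTT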
[5] = molecular target: Calmodulin-1 (Homo sapiens) (UniProt P0DP23); experiment: calcium-bound CALM1 binders on microarrays, profiling panel, artefact control for SMM control-protein annotation, biochemical, small-molecule microarray, Cy5-labelled CALM1, plus calcium (AID 1112); settings: Cy5-CALM1 binding fluorescence, higher = more signal;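 note: score merges spot fluorescence with signal to noise from triplicate slides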
[6] = small-molecule microarray binders of probe aWnt5a, primary screen, biochemical, biotinylated probe, 635/667 nm fluorescence (AID 1113); settings: higher = more signal;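 note: score merges 667 nm fluorescence intensity with signal-to-noise per printed feature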
[7] = small-molecule microarray binders of probe aShh, primary screen, biochemical, biotinylated probe, 635/667 nm fluorescence (AID 1114); settings: higher = more signal;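 note: probe is biotin-labelled aShh protein from a stem cell growth factor screen; measures binding of labelled protein to compounds printed on the slide; score merges feature fluorescence at 667 nm with signal-to-noise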
[8] = small-molecule microarray binders of probe aNog, primary screen, biochemical, biotinylated probe, 635/667 nm fluorescence (AID 1115); settings: higher = more signal;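 note: probe is biotinylated aNog protein used at 0.15 µg/mL for 1 h at 4 C; z-score combines 667 nm fluorescence of each spot with its signal to noise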
[9] = molecular target: Torsin-1A-interacting protein 1 (Homo sapiens) (UniProt Q5JTV8); experiment: LAP1 binders from COS7 cell lysate, primary screen, small-molecule microarray, 635/667 nm fluorescence (AID 1116); settings: COS7-hLAP1 lysate binding, 635 nm fluorescence, higher = more signal
[10] = molecular target: Alpha-bungarotoxin (Bungarus multicinctus) (UniProt P60615); experiment: alpha-bungarotoxin binders on microarray, profiling panel, artefact control for SMM control protein annotation, biochemical, small-molecule microarray, Alexa647 label, 635/667 nm fluorescence (AID 1117); settings: alpha-BTX-A647 binding fluorescence, higher = more signal
Alpha-bungarotoxin (Bungarus multicinctus), sequence (P60615 whole entry, looked up): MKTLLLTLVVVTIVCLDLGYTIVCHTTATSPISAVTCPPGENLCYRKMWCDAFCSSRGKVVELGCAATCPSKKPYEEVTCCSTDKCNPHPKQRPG

Left-right determination factor 2 (Homo sapiens), sequence (O00292 whole entry, looked up): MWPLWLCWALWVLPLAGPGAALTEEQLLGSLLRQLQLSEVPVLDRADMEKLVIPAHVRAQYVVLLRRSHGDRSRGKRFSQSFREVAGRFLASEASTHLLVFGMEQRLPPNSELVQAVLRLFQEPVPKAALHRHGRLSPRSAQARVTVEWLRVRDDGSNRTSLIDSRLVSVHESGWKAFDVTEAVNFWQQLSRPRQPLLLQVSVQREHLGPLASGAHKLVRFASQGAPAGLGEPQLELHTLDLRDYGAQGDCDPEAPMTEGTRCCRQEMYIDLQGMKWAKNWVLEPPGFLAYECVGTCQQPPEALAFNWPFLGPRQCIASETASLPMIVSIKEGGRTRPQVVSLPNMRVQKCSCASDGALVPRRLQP
Torsin-1A-interacting protein 1 (Homo sapiens), sequence (Q5JTV8 whole entry, looked up): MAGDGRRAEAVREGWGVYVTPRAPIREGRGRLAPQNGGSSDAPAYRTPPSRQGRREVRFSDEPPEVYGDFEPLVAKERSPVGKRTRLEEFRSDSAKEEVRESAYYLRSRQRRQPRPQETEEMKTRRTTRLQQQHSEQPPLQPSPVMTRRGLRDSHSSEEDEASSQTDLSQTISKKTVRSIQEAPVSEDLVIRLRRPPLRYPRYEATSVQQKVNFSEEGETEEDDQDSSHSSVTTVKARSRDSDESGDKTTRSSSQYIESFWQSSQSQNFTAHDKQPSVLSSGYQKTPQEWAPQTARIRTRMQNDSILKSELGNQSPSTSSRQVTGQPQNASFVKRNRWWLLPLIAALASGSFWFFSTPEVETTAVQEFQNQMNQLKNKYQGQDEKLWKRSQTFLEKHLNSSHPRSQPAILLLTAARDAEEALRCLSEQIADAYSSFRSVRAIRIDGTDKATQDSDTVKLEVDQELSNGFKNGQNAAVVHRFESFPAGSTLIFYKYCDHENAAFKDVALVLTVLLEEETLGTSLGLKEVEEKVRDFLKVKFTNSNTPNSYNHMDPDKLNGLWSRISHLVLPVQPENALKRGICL

| Compound | composite z-score [1] | z-score [2] | composite z-score [3] | composite z-score [4] | composite z-score [5] | composite z-score [6] | composite z-score [7] | composite z-score [8] | composite z-score [9] | composite z-score [10] |
| --- | --- | --- | --- | --- | --- | --- | --- | --- | --- | --- |
| COc1ccc([Si](C)(C)[C@H]2[C@H](CCO)O[C@@]3(C(=O)N(Cc4ccccc4)c4ccc(N5C(=O)COc6ccccc65)cc43)[C@@H]2C)cc1 | -1.13 | -4.64 | 0.206 | 1.44 | 1.12 | -0.136 | 0.108 | -0.487 | 0.216 | 0.662 |
| COC(=O)[C@@]1(Cc2ccc(F)cc2)[C@H]2c3cc(C(=O)N4CCCC4)n(Cc4ccc(Cl)c(C(F)(F)F)c4)c3C[C@H]2CN1C(=O)c1ccccc1 | 1.37 | -2.42 | 0.04 | 2.51 | 1.42 | 0.963 | 2.64 | 1.16 | 1.68 | 1.57 |
| CN(C)CCCC[C@@H]1NC(=O)[C@H]2C[C@@H](C(=O)NCCCCCNC(=O)CS)[C@@H](c3ccc(O)cc3)N2C1=O | -0.781 | 0.579 | -1.34 | -0.0462 | 0.586 | -0.124 | -0.0396 | -0.0793 | 0.172 | 0.808 |
| CCCCC(=C=CC[C@H](O)c1ccccc1OCCO)C[C@H](O)c1cc(Cl)cc(Cl)c1O | 0.405 | -1.18 | -0.408 | 0.684 | 0.466 | -0.0445 | 0.0278 | 0.22 | 0.582 | 0.876 |
| CCCNC(=O)[C@@]1(C)c2ccccc2C(=O)N(Cc2ccc(OC(F)(F)F)cc2)[C@H]1c1ccc(CO)cc1 | -0.481 | -0.16 | -0.808 | 0.149 | -0.124 | -0.0685 | -0.222 | 0.597 | 1.28 | 0.0855 |
| O=C1C2C=CC(C(O)c3cccc4ccccc34)N(n3cnnc3)C2C(=O)N1Cc1ccccc1 (stereo not given) | 0.0125 | -1.16 | 0.102 | 0.197 | -0.151 | 1.06 | -0.309 | 2.2 | 0.67 | 0.274 |
| COCCOC(=O)N1C(=O)[C@@]2(c3cc(C#Cc4ccc(OC)cc4)ccc31)[C@H](c1ccc(O)cc1)N1[C@H](c3ccccc3)[C@H](c3ccccc3)OC(=O)[C@H]1[C@@H]2C(=O)N1CCN(c2ncccn2)CC1 | 1.37 | -1.05 | 0.224 | 0.966 | 0.361 | -0.0846 | -0.441 | -0.124 | 0.596 | 0.829 |
| COCCn1c(C(=O)N(C)C)cc2c1C[C@H]1CN(C(=O)c3ccccc3)[C@@](Cc3ccc(F)cc3)(C(=O)OC)[C@@H]21 | 1.3 | -0.285 | -0.0863 | 0.487 | 0.666 | 0.0559 | 0.385 | 0.873 | 0.153 | 0.305 |
| O=C(NCC(F)(F)F)[C@@H]1c2ccccc2C(=O)N(Cc2ccccc2)[C@H]1c1ccc(CO)cc1 | 0.337 | -0.32 | -1.78 | -0.189 | 0.621 | -0.158 | -0.0849 | 0.0056 | -0.236 | -0.846 |
| O=C1O[C@H](c2ccccc2)[C@H](c2ccccc2)N2[C@H]1[C@@H](C(=O)N1CCCCCCC1)[C@]1(C(=O)Nc3ccc(C#CC4=CCCCC4)cc31)[C@H]2c1ccc(O)cc1 | 1.54 | -2.29 | 1.78 | 3.22 | 2.02 | 1.68 | 3.35 | 3.53 | 5.98 | 5.18 |
| O=C(N1CCCCC1)[C@]1(CCS(=O)(=O)c2ccccc2)N=C(c2ccc(OCCCO)cc2)O[C@@H]1c1ccccc1 | 0.876 | -3.16 | 0.101 | 1.91 | 1.02 | 0.055 | 1.49 | 0.56 | 0.917 | 2.56 |
| CCCCC(=O)N(Cc1ccccc1F)[C@@H]1CC(C(=O)NCCO)=C[C@H](Oc2c(I)cc(CO)cc2OC)[C@H]1O | 1.42 | -1.06 | 1.29 | 3.17 | 1.4 | 0.0004 | 0.123 | -0.083 | 0.994 | 1.79 |
| COc1ccc(CCNC(=O)[C@@]2(C)c3ccccc3C(=O)N(Cc3ccccc3)[C@H]2c2ccc(CO)cc2)cc1 | 1.16 | -2.06 | 0.449 | 0.617 | -0.703 | 0.0618 | 0.0141 | 0.304 | 1.56 | 1.78 |
| NC(=O)[C@@]1(CCS(=O)(=O)c2ccccc2)N=C(c2ccc(OCCCO)cc2)O[C@H]1c1ccccc1 | 1.49 | -2.05 | -0.38 | 1.37 | 0.699 | 0.0845 | 0.396 | 1.28 | 1.89 | 1.42 |
| [N-]=[N+]=Nc1ccccc1[C@H]1OC(c2ccc(OCCCO)cc2)=N[C@@]1(CCS(=O)(=O)c1ccccc1)C(=O)N1CCOCC1 | 0.946 | 0.384 | 0.52 | 2.15 | 1.24 | 0.318 | 1.39 | 1.28 | 2.1 | 3.35 |
| CCCCN1CC=CC23O[C@@H]4/C=C\CCCOC(=O)C4[C@H]2C(=O)N(C(C)CO)[C@@H]3C1=O (stereo not given in full) | -0.779 | -0.112 | -0.697 | -0.573 | -0.101 | -0.172 | -0.17 | -0.186 | -0.585 | -0.0491 |
| CN(C)CCCCCCNC(=O)[C@@H]1C[C@@H]2C(=O)NCC(=O)N2[C@@H]1c1cccc(OCCO)c1 | 1.12 | -0.358 | 1.36 | 0.138 | -0.708 | -0.0222 | 0.0948 | 0.107 | 1.88 | -0.0783 |
